These results are taken from PubChem BioAssay AID686979 (National Center for Advancing Translational Sciences (NCATS), 2013).

Hit rate of the full screen: of about 420,000 compounds, about 50,000 (12%) were called active. Not shown: some 26% with an inconclusive outcome. The call rests on the fitted dose curve; in most records, active means well fitted inhibition curve with a large enough effect; inconclusive means small, poorly fitted or top-dose-only effect; inactive means flat fitted curve, though single readings scatter. The list comes from a sample in which actives are over-represented; it also holds similar structures and randomly drawn compounds.
On the % scale 0 is the no-effect control and ±100 the full control effect; potency means the concentration at half of the fitted maximal effect.

The assay is described as follows: qHTS for Inhibitors of human tyrosyl-DNA phosphodiesterase 1 (TDP1): qHTS in cells in presence of CPT. Further: nearly all actives have a fitted effect of over 55% in size. The following applies: chicken DT40 Tdp1-/-;hTDP1 cells + 20 nM CPT, ATP luminescence, 48 h; series mostly up to 46.2 µM; activity change, negative = growth inhibition: at the top concentration. The essentials:
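Chicken DT40 Tdp1-/- cells stably complemented with human TDP1 were seeded at 400 cells/well in medium containing 20 nM camptothecin, exposed to pin-transferred compounds, and grown at 37 °C for at least 48 hr. Viability was read as ATP luminescence.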
(In general: In qHTS, concentration-response curves come from the screen itself.)
As to `CSc1ccccc1C(=O)OCC(=O)N1CCN(C(C)=O)CC1`, the “activity change, negative = growth inhibition” value was -0.484% (inactive).
Turning to `COC(=O)CCCCC1=CCC2C(=O)C=C(O)C2C1` (stereo not given), the “activity change, negative = growth inhibition” value is -19.3% (inactive).
Regarding `OCCCNc1nccc(-c2cc(Nc3cccc(Cl)c3)ncn2)n1`, the Potency was 1.16 µM (active).
Regarding `C[C@H](CO)N1C[C@H](C)[C@@H](CN(C)S(=O)(=O)c2ccc(Oc3ccccc3)cc2)OCc2cn(nn2)CCCC1=O`, the “activity change, negative = growth inhibition” value was -16.1% (inactive).
As for `Cc1ccc2oc(=O)c3cnn(CC(=O)NCc4ccccc4Cl)c3c2c1`, the “activity change, negative = growth inhibition” value is 13.6% (inactive).
Turning to `CC(=O)c1ccc(NC(=O)c2cc(-c3cccs3)on2)cc1`, the “activity change, negative = growth inhibition” value was 4.84% (inactive).
In the case of `CCCCNCCS(=O)(=O)NCc1ccccc1`, the “activity change, negative = growth inhibition” value was -3.55% (inactive).
As to `O=C1OCC2=C1C(c1ccc(Cl)cc1)c1cc3c(cc1O2)OCO3` (stereo not given), the Potency was 29.1 µM (active).
Consider `COc1cc(OC)cc(C(=O)NC2CCN(C(=O)N3c4ccccc4Sc4ccccc43)CC2)c1`, for which the Potency was 29.1 µM (active).
With `CC(=O)Nc1ccc(/C=N/NC(=O)c2cccs2)cc1`, the “activity change, negative = growth inhibition” value is -3.1% (inactive).
`CN(C(=O)COc1nnc(-c2cccs2)c(-c2cccs2)n1)c1ccccc1`: the Potency is 23.1 µM (active).
For the compound `CC(Sc1nncn1C)C(=O)NCCC1=CCCCC1` (stereo not given), the “activity change, negative = growth inhibition” value was -1.08% (inactive).
Consider `COC(=O)c1ccc(CNC(=O)c2ccc3oc(C(C)C)nc3c2)cc1`, for which the “activity change, negative = growth inhibition” value was -27.4% (inactive).
On the same count and under the same terms, in the case of `Nc1cc2c(cc1Br)-c1ccc(F)cc1C2=O` it was -14.1% (inactive); in that of `COc1ccc(O)c(C(=O)c2cnc3c(c2)c(-c2ccc(F)cc2)c(C#N)c(=O)n3C)c1`, -34.5% (inactive); in that of `Cc1ccc(S(=O)(=O)N(C)C)cc1NC(=O)C(C)OC(=O)c1ccc2ccccc2n1` (stereo not given), -5.45% (inactive).
For the compound `CC(C)(CNC(=O)CNC(=O)C1CCCCC1)N1CCOCC1`, the “activity change, negative = growth inhibition” value is 13% (inactive).
On to `CC(C)(C)CN1CCNC(=O)C1CC(=O)NC1Cc2ccccc2C1` (stereo not given), for which the “activity change, negative = growth inhibition” value is 1.17% (inactive).
On to `Cn1c(C(=O)Nc2cccc(C(F)(F)F)c2)cc2c(=O)n3ccccc3nc21`, for which the Potency is 14.6 µM (active).
For `CN(C)CCCn1c(SCc2ccc(Cl)cc2)nnc1-c1ccncc1`, the “activity change, negative = growth inhibition” value is -9.91% (inactive).
For the compound `O=C1NCCn2nc3ccccc3c21`, the “activity change, negative = growth inhibition” value was -1.79% (inactive).
As for `COc1ccc(-n2cc(CNC3CCOCC3)c(-c3cccc(F)c3)n2)cc1`, the Potency is 20.6 µM (active).
Regarding `O=C(Nc1sc2c(c1-c1nc3ccccc3[nH]1)CCCC2)C1CC1`, the “activity change, negative = growth inhibition” value was -5.5% (inactive).
Regarding `CC(=O)Nc1ccc(NC(=O)CSc2nnnn2-c2ccccc2F)cc1`, the “activity change, negative = growth inhibition” value was -24.4% (inactive).
As for `Cc1ccc(C(=O)NNC2=Nc3cc([N+](=O)[O-])ccc3OC2)cc1`, the “activity change, negative = growth inhibition” value was -2.68% (inactive).
Regarding `COc1ccc(NC(=O)CCC(=O)Nc2cc(OC)c(NC(=O)c3ccco3)cc2OC)c(OC)c1`, the “activity change, negative = growth inhibition” value was -26.9% (inactive).
On to `C=CCOc1ccc(C(=O)Nc2ccccc2C(=O)N2CCCC2)cc1`, for which the “activity change, negative = growth inhibition” value was -1.88% (inactive).
As for `NC(=O)CSc1nnc(NC(=O)c2ccc3ccccc3c2)s1`, the “activity change, negative = growth inhibition” value was -12.1% (inactive).
With `COc1cc2c(cc1CNC[C@H]1O[C@@H](n3cnc(C(N)=O)n3)[C@H](O)[C@@H]1O)OCO2`, the “activity change, negative = growth inhibition” value was -13.9% (inactive).
Turning to `COc1cc(CN2CCNC(=O)C2CC(=O)NCCc2ncccc2C)cc(OC)c1` (stereo not given), the “activity change, negative = growth inhibition” value is 26.1% (inactive).
`Cc1ccc(C2=CSC3=NS(=O)(=O)CCN23)cc1C`: the “activity change, negative = growth inhibition” value is -16% (inactive).
Same read-out and setting: in the case of `O=C(CCc1ccccc1)Nc1ccnn1C1CCN(Cc2ccc(OCCO)cc2)CC1` it was 6.63% (inactive); in that of `CCOc1ccc(Br)cc1S(=O)(=O)Nc1ccc(S(=O)(=O)Nc2cc(C)on2)cc1`, 7.48% (inactive).
For `Cc1ccc(OCC(=O)Nc2ccc(NC(=O)c3cccs3)cc2)c(C)c1`, the “activity change, negative = growth inhibition” value was -14% (inactive).
Turning to `C=C(C)CNC(=O)c1ccc(OC2CCN(C(=O)COC)CC2)cc1`, the “activity change, negative = growth inhibition” value was -3.36% (inactive).
Same read-out and setting: in the case of `COc1cc(OC)cc(C(=O)NNC(=O)CNC(=O)c2ccc(Br)o2)c1` it was 21.2% (inactive).
On to `CC(=O)Nc1ccc(C(=O)N(C2=NC(C)CS2)c2ccc(Cl)cc2)cc1` (stereo not given), for which the “activity change, negative = growth inhibition” value is 2.95% (inactive).
On to `COc1ccc(/C=C2\SC(=S)N(CCC(=O)Nc3cccc(C(=O)O)c3)C2=O)cc1OC`, for which the “activity change, negative = growth inhibition” value was -14.9% (inactive).
Same read-out and setting: as for `CC(C)(C)OC(=O)CNC(=O)c1[nH]cnc1C(=O)N[C@@H](CCCCN)C(=O)OC(C)(C)C`, the figure is -1.96% (inactive); as for `FC(F)(F)c1nnc2sc(-c3ccco3)nn12`, -5.91% (inactive); as for `CC(C)(C)OC(=O)N1CCN(C(=O)c2[nH]c(C(F)(F)F)nc2-c2ccccc2)CC1`, 15.1% (inactive).
`CCOc1ccc(OCC)c(-c2c(=O)n(OCc3ccc(Cl)cc3)c3ccccc3[n+]2[O-])c1`: the Potency was 7.31 µM (active).
Take `COc1cc(NC(=S)N2CCCC(C)C2)cc(OC)c1OC` (stereo not given): the “activity change, negative = growth inhibition” value is -22.1% (inactive).
For the compound `COC(=O)C1(CCSC)NC(c2ccc(OC)cc2OC)C2C(=O)N(c3cccc(C(C)=O)c3)C(=O)C21` (stereo not given), the “activity change, negative = growth inhibition” value is -0.339% (inactive).
In the case of `Cc1cccc2sc(N(CCCN(C)C)C(=O)CCS(=O)(=O)c3ccccc3)nc12`, the Potency is 1.84 µM (active).
In the case of `CC(C)NC(=S)N1CCN(C(c2ccccc2)c2ccccc2)CC1`, the Potency is 29.1 µM (active).
For the compound `Cc1ccc(S/C(=N\S(=O)(=O)c2ccc(Cl)cc2)c2ccccc2)cc1`, the Potency is 14.6 µM (active).
Turning to `CCCCNC(=O)C(C)N(CCN(C)C)C(=O)CCCN1C(=O)NC(c2ccc(Cl)cc2)C(C(=O)OCc2ccccc2)=C1C` (stereo not given), the Potency was 20.6 µM (active).
`Cc1nc2ccccc2c2oc(C(=O)NCCCN3CCC(C)CC3)cc12`: the “activity change, negative = growth inhibition” value is -23.5% (inactive).
Consider `COc1ccc(C/C(C)=N/NC(=O)c2cc(C)oc2C)cc1`, for which the “activity change, negative = growth inhibition” value was 0.402% (inactive).
For `Cc1ccc(S(=O)(=O)/N=C2\C=C(NS(=O)(=O)c3ccc(C)cc3)C(=O)c3ccccc32)cc1`, the Potency was 23.1 µM (active).
Regarding `CN(Cc1ccc2nsnc2c1)Cc1nc(Cc2cccc(F)c2)no1`, the “activity change, negative = growth inhibition” value was 9.94% (inactive).
On to `Cc1ccc(C=O)cc1Cl`, for which the “activity change, negative = growth inhibition” value is -16.7% (inactive).
Consider `NC(=O)CC[C@@H]1NC(=O)[C@@H]2CCCN2C(=O)c2cc([N+](=O)[O-])cc(F)c2NCCC[C@@H](C(N)=O)NC1=O`, for which the “activity change, negative = growth inhibition” value is 2.58% (inactive).
Consider `O=C(Nc1ccc2c(c1)nc1n2CCCCC1)c1cc(S(=O)(=O)N2CCOCC2)ccc1Cl`, for which the Potency is 11.6 µM (active).
